Screening data deposited in PubChem by National Center for Advancing Translational Sciences (NCATS).
Compounds with a hit are over-represented: about 1.5% of the library has one in this group of screens.
NPSR antagonist: neuropeptide S receptor (human) antagonism, cAMP. Q6W5P4. CHO-NPSR cells, cAMP TR-FRET, antagonist mode. Potency, µM (doses to about 38.3 µM), for inactives: at the top dose activity change, negative = inhibition, usual class: inhibitors. hit rate 1% among 220,000; note: % is set by controls: 0 for no effect and ±100 for the full control effect; nearly all actives have a fitted effect of over 50% in size
Target sequence (Q6W5P4 whole entry, looked up): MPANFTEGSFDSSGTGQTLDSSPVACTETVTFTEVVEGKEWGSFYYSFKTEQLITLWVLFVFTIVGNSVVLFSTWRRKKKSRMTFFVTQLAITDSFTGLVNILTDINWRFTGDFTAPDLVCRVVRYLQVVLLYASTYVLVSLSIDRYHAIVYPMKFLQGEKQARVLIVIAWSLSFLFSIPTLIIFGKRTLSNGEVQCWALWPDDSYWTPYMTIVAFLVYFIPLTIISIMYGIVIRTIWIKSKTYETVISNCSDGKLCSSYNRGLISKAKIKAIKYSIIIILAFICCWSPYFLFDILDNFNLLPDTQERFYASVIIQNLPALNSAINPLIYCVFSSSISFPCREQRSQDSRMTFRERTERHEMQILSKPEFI
Epigenetic derep: derepresses silenced GFP reporter in murine cells | murine LDR cells, GFP reporter derepression, 30 h | Potency, µM (highest dose often 53.9 µM), for the others: at the highest dose GFP activation, most hits filed as activators | hit rate 0.2% among 280,000 | AID 1865; note: % of control where 0% means no effect; nearly all actives have a fitted effect of over 60% in size
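GFP-positive cell count by laser-scanning cytometry (objects 20–120 um) after 30 h, 37 C compound exposure of murine LDR cells; reporter is CMV-GFP integrated at a silenced locus, inducible by HDAC or DNMT inhibitors.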
HTT aggregate: mutant huntingtin aggregation inhibition. PC12 HttQ103-GFP aggregates, Acumen cytometry, 40 h. Potency, µM (top dose mostly 46.1 µM), inactives show at the top dose activity change, negative = inhibition, hits mostly inhibitors. hit rate 1.1% among 220,000. AID 1688; note: % is set by controls: 0 for no effect and ±100 for the full control effect; nearly all actives have a fitted effect of over 60% in size
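Compounds (qHTS titration) were added to PC12 cells expressing an ecdysone-driven HTT exon 1 Q103–GFP fusion after induction with 100 nM tebufenozide. Aggregate formation was measured as GFP objects in cell lysates.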
Lamin A splicing: modulators of lamin A splicing | HeLa LMNA splicing GFP/RFP minigene ratio, 48 h | Potency, µM (titrated, usually from 46.1 µM), without a hit: top-dose ratio change, negative = inhibition, usual class: inhibitors | hit rate 0.01% among 200,000; active = well fitted inhibition curve with a large enough effect in the signal ratio, with a control signal flat, not every such curve was filed as active; inconclusive = small, poorly fitted or top-dose-only effect, or effect the other way, or a change in a side signal; the % refers to the signal ratio; note: % is set by controls: 0 for no effect and ±100 for the full control effect
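S3 HeLa cells stably expressing lamin A-EGFP splicing minigene plus DsRed2, 600 cells/well, 48 h compound exposure at 37C. Laser-scanning cytometry; analysed as GFP (500-530 nm)/RFP (575-640 nm) total intensity ratio; 0.5% DMSO vehicle.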
HTT ATP protect: Huntington cell model cytoprotection by ATP luminescence; Potency, µM (titrated, usually from 56.4 µM), for inactives: cytoprotection (ATP increase), actives largely listed as activators; hit rate 0.14% among 230,000; PC12 HTT-Q103 induced, cytoprotection, ATP luminescence, 40 h; note: % of control where 0% means no effect; nearly all actives have a fitted effect of over 45% in size
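Compounds were screened for protection of PC12 cells against cell death after tebufenozide induction (100 nM final) of mutant Huntingtin exon 1 (Q103) fused to GFP.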
* marks the source's active call; other numbers are inactive results; ! = not confirmed by another sample; [ ] = remark or other dose. Unless noted, calls come from the whole dose curve; as a rule, active = well fitted curve in the direction sought with a large enough effect; inconclusive = small, poorly fitted or top-dose-only effect, or another doubt; inactive = no such curve, though single readings can be large; an effect the other way counts as inactive or inconclusive. Potency is the fitted concentration of half-maximal effect.

What do the screens show for `CCc1nn(CC(=O)NCc2ccco2)c(=O)c2cc3c(OC)cccc3n12`?
Epigenetic derep: 0.0%

Results for Cc1ccc2onc(CNC(=O)NCc3ccc(Cl)cc3)c2c1 ?
Epigenetic derep: -0.6%

How did O=C(NCCSc1c[nH]c2ccccc12)c1ccc(Br)o1 do in these assays?
NPSR antagonist: -13.5%; Epigenetic derep: 1.0%; HTT aggregate: -6.1%; Lamin A splicing: inconclusive; HTT ATP protect: 28.9%[10 µM]

Results for O=S(=O)(Nc1cccnc1)c1ccc(C2CCCCC2)cc1 ?
NPSR antagonist: -10.0%[46.1 µM]; Epigenetic derep: 0.1%; HTT aggregate: 2.82µM*; Lamin A splicing: inconclusive; HTT ATP protect: 7.3%[10 µM]

How did CCOC(=O)N=Nc1c2ccccc2c2nc3no[nH]c3nc12 do in these assays?
NPSR antagonist: 6.31µM*; Epigenetic derep: 0.9%; HTT aggregate: 1.26µM*; Lamin A splicing: inconclusive; HTT ATP protect: -183.0%

Results for O=C(Cc1ccc(Cl)cc1)Nc1ccc(N2CCN(C(=O)c3ccco3)CC2)c(Cl)c1 ?
NPSR antagonist: inconclusive; Epigenetic derep: -5.4%; HTT aggregate: 10µM*; Lamin A splicing: inconclusive; HTT ATP protect: -4.2%[0.074 µM]

What do the screens show for `CC(C)CNC(=O)COC(=O)c1c2c(nc3ccccc13)/C(=C/c1cccs1)CC2`?
NPSR antagonist: -24.3%[46.1 µM]; Epigenetic derep: -0.9%; HTT aggregate: 5.62µM*; Lamin A splicing: inconclusive; HTT ATP protect: -18.9%[10 µM]

Results for O=C(CCn1cnc2onc(-c3ccc(F)cc3)c2c1=O)Nc1ccc(F)c(Cl)c1 ?
Epigenetic derep: 0.0%; Lamin A splicing: -0.6%[46 µM]

What do the screens show for `c1cc2c(cc1C1=NNC(=NC3CC3)SC1)OCCO2`?
NPSR antagonist: -27.4%; Epigenetic derep: 28.2µM*; HTT aggregate: inconclusive; Lamin A splicing: inconclusive; HTT ATP protect: -185.2%

What do the screens show for `COc1ccc(NC(=O)N2CC[C@@]3(CCCN(C(=O)c4cccn4C)C3)C2)cc1`?
HTT ATP protect: 10.8%

Results for CCOC(=O)c1ccc(N=c2sc(C(=O)OC)cc(=O)n2CCCN2CCOCC2)cc1 ?
NPSR antagonist: 12.6µM*!; Epigenetic derep: inconclusive; HTT aggregate: -24.2%; Lamin A splicing: inconclusive; HTT ATP protect: -21.2%

How did COc1ncc2nc(-c3ccc(Cl)cc3)c(=O)n(CCC#N)c2n1 do in these assays?
Lamin A splicing: 0.4%; HTT ATP protect: -4.1%

How did Oc1cccc2c(NC(=S)Nc3ccc(OC(F)F)cc3)cccc12 do in these assays?
NPSR antagonist: 0.5%; Epigenetic derep: 14.2%; HTT aggregate: 12.6µM*; Lamin A splicing: inconclusive; HTT ATP protect: -21.0%[10 µM]

What do the screens show for `CCOC(=O)C1CCN(c2nc(-c3ccccc3)nc3c2oc2ccccc23)CC1`?
NPSR antagonist: 12.6µM*; Epigenetic derep: -1.0%; HTT aggregate: 0.6%; Lamin A splicing: -10.8%; HTT ATP protect: -25.6%[0.074 µM]

How did CCOC(=O)[C@]1(CC(=O)O)CCCC1=O do in these assays?
HTT ATP protect: 8.4%[10 µM]

How did CNC1CCc2cc(OC)c(OC)c(OC)c2-c2ccc(OC)c(=O)cc21 (configuration not stated) do in these assays?
HTT aggregate: -26.9%; HTT ATP protect: -317.3%

How did COC(=O)COc1cccc(-n2cnnn2)c1 do in these assays?
NPSR antagonist: -8.8%[46.1 µM]; Epigenetic derep: -0.7%; HTT aggregate: -0.2%; Lamin A splicing: 4.0%; HTT ATP protect: 7.1%

Results for Nc1c(C(=O)Nc2ccccc2)sc2nc(-c3cccnc3)ccc12 ?
NPSR antagonist: -7.4%; Epigenetic derep: 3.55µM*; HTT aggregate: 13.9%[9.22 µM]; HTT ATP protect: -0.7%[10 µM]

What do the screens show for `CC(=O)OCC(=O)[C@@]12OC3(CCCC3)O[C@@H]1C[C@H]1[C@@H]3CCC4=CC(=O)C=C[C@]4(C)[C@@]3(F)[C@@H](O)C[C@@]12C`?
NPSR antagonist: 3.98µM*; Epigenetic derep: 1.6%; HTT aggregate: -20.0%; Lamin A splicing: -5.3%

How did Cc1cccc(C(=O)NNC(=O)c2ccccc2)c1 do in these assays?
NPSR antagonist: 14.1%; Epigenetic derep: -1.8%; HTT aggregate: 0.8%; Lamin A splicing: 4.6%; HTT ATP protect: 12.6%[10 µM]
